These results are taken from PubChem BioAssay.

The term inhibition denotes the relative decrease from the control value, in per cent.

Unmarked numbers belong to inactive results.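 How the source made its calls: active means inhibition at or above 50% relative to wild type and mutant plate controls; inactive means inhibition below 50%.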

The assay can be described thus: loss of swimming-algae plug formation – whole organism, Chlamydomonas reinhardtii, WT vs cilia-less mutant, absorbance, 96-well, primary screen (AID 463189).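 Further: 0% = wild type cc124 cells in DMSO and 100% = ciliumless bld1 mutant cells.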 Particulars: Chlamydomonas reinhardtii gravitaxis, OD600 absorbance, 2 days; at 10 µM; hits give high values.
As to `Nc1nc(N)c2nc(CNc3ccc(C(=O)NC(CCC(=O)O)C(=O)O)cc3)cnc2n1` (centres undefined), the inhibition was 10.5%.
The value for `OC1(c2ccc(Cl)cc2)CCN(Cc2c[nH]c3ccccc23)CC1` was 21.4%; that for `O=C1Cc2c([nH]c3ccc(Br)cc23)-c2ccccc2N1` was -1.32%.
Next, `O=C(O)C1=CC(=C(c2ccc(O)c(C(=O)O)c2)c2ccc(O)c(C(=O)O)c2)C=CC1=O`: 0.098%; `CCCCCCCCCCCCCCSCC(=O)O`: 7.96%.
Consider `O=C(Nc1cc(C(=O)Nc2ccc(S(=O)(=O)O)cc2S(=O)(=O)O)cc(C(=O)Nc2ccc(S(=O)(=O)O)cc2S(=O)(=O)O)c1)Nc1cc(C(=O)Nc2ccc(S(=O)(=O)O)cc2S(=O)(=O)O)cc(C(=O)Nc2ccc(S(=O)(=O)O)cc2S(=O)(=O)O)c1`, for which the inhibition was 10.7%.
The value for `COc1cc2c(cc1OC)[C@@H](c1ccccc1)CN(C)CC2` was 8.36%.
Next, `O=C(OCCN1CCCCC1)c1c[nH]c2ccccc12`: 5.42%; `Cn1cc(C(F)(F)F)nc1-c1ccc(OCC(O)CNCCOc2ccc(O)c(C(N)=O)c2)cc1` (centres undefined): -6.96%.
`N#CC(Cc1ccc(O)c(O)c1)C(=O)N1CCc2ccccc21` (centres undefined): the inhibition is 0.886%.
On to `COc1ccc2c(c1)c(CC(=O)O)c(C)n2Cc1ccc(Cl)cc1`, for which the inhibition was -1.76%.
As to `C[C@H](O)C(=O)C1=Nc2c(nc(N)[nH]c2=O)NC1`, the inhibition was 7.45%.
Turning to `NC(=NCc1ccccc1)NC(=O)c1nc(Cl)c(N)nc1N`, the inhibition was -1.5%.
In the case of `CN=C(NC#N)NCCSCc1nc[nH]c1C`, the inhibition was 8.94%.
